FLuc counter: counter-screen for miR-21 project: firefly luciferase inhibitors or activators; P08659; purified FLuc, Km substrates, luminescence inhibition; Potency, µM (doses to about 57.5 µM), for the others: at the top dose activity change, negative = inhibition, hits mostly inhibitors; 6.9% of 360,000 active; AID 588342;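 note: plate controls were vehicle for no effect and reference inhibitor for full effect; nearly all actives have a fitted effect of over 55% in size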
Target sequence (P08659 whole entry, looked up): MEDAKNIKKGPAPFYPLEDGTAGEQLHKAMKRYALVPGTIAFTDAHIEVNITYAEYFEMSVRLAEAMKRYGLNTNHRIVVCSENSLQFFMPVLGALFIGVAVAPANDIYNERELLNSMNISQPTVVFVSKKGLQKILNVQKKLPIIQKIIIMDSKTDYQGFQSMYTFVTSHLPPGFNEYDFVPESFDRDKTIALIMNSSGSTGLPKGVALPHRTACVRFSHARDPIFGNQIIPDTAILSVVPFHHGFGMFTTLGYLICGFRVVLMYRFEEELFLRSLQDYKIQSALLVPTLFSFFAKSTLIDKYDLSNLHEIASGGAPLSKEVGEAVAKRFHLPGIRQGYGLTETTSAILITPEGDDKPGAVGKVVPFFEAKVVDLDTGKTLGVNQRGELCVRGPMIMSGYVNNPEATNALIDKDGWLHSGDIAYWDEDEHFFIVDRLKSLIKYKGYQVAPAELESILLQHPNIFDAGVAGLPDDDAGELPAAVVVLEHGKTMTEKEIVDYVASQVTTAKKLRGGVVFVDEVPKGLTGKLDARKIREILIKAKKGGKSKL
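Biochemical qHTS of compounds, final roughly 60 µM downward over six points, against 10 nM purified firefly luciferase using Km concentrations of substrates (10 uM D-luciferin, 10 uM ATP) in Tris acetate pH 7.5 buffer; luminescence output.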
ELG1 DNA repair: blocks ELG1-dependent DNA repair in HEK293T cells; HEK293T ELG1-luciferase reporter, luminescence, 16 h; DNA damage induced by 5-fluorouridine; Potency, µM (top dose mostly 46.1 µM), for the others: at the highest dose activity change, negative = inhibition, actives largely listed as inhibitors; 2.3% of 330,000 active; AID 504467; note: % is set by controls: 0 for no effect and ±100 for the full control effect; nearly all actives have a fitted effect of over 55% in size
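5-Fluorouridine DNA damage + compound/DMSO, 2,000 cells/well, 16 h, 37 °C/5% CO2. ONE-Glo, 30 min RT, luminescence. Readout = decrease in reporter signal.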
NPC1 prom act: activates the NPC1 promoter. Huh7 NPC1 promoter luciferase reporter, 24 h. Potency, µM (titrated, usually from 9.22 µM), for the others: at the top dose activation, hits mostly activators. 2.4% of 320,000 active. AID 485313; note: % of control where 0% means no effect; nearly all actives have a fitted effect of over 60% in size
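Huh7 reporter cells (NPC1 promoter driving luciferase) are dosed with compound for 24 h at 37 °C, 5% CO2; luciferase detection reagent is then added and luminescence measured after 10 min at ambient temperature.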
ELG1 genotox: induces genotoxicity in HEK293T cells with luciferase-tagged ELG1; Potency, µM (doses to about 46 µM), for the others: top-dose activity change, positive = activation, usual class: activators; AID 504466; 1.3% of 330,000 active; HEK293T ELG1-luciferase reporter, luminescence, 16 h; note: % of control where 0% means no effect; nearly all actives have a fitted effect of over 60% in size
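Reporter readout depends on ELG1 protein level, which increases with genetic stress. After 16 hr compound exposure at 37 °C, luciferase activity was quantified using ONE-Glo.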
Rab9 prom act: activators of Rab9 promoter; 2.8% of 320,000 active; Huh7 Rab9 promoter-luciferase reporter, luminescence, 24 h; AID 485297; Potency, µM (doses to about 9.22 µM), inactives show at the top dose activation, negative = inhibition, usual class: activators; note: % of control where 0% means no effect; nearly all actives have a fitted effect of over 60% in size
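Luminescence from Amplite-detected luciferase (10 minutes, ambient) reports Rab9 promoter activation. Before that, stable Rab9-luciferase Huh7 cells (1500/well, reduced-serum OP-MEM I plus 10% FBS) were exposed to compound for 24 hours at 37C.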
SMN2 splice up: SMN2 splice variant enhancement. HEK293 SMN2-luciferase splicing reporter, luminescence, 30-36 h. Potency, µM (top dose mostly 46.1 µM), without a hit: top-dose activity change, positive = activation, actives largely listed as activators. 2.8% of 210,000 active; note: % of control where 0% means no effect; nearly all actives have a fitted effect of over 55% in size
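qHTS luciferase splicing reporter: luminescence rises when SMN2 exon 7 is included in transfected HEK293 cells. Compound exposure lasted 30-36 h at 37C, with 4.5 mM final sodium butyrate as control, followed by a ONE-Glo read.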
Numbers without * were called inactive; ? = inconclusive; nt = no result shown. An excerpt weighted towards active compounds, which were near 9.3% of everything screened. Calls come from the whole dose curve; as a rule, active = well fitted curve in the direction sought with a large enough effect; inconclusive = small, poorly fitted or top-dose-only effect, or another doubt; inactive = no such curve, though single readings can be large; an effect the other way counts as inactive or inconclusive. Potency is the fitted concentration of half-maximal effect.

SMILES	FLuc counter	ELG1 DNA repair	NPC1 prom act	ELG1 genotox	Rab9 prom act	SMN2 splice up
O=C(Nc1ccc(Cl)cc1)c1ccc2c(=O)n3c(nc2c1)CCCCC3	?	?	15%	12%	19%	nt
O=C(NC1CCCCC1)c1cc(-c2ccc(F)cc2)on1	-9%	?	1.4µM*	16%	3.2µM*	nt
COc1ccc(-c2c(C(F)(F)F)[nH]n3c(=O)cc(-c4ccccc4)nc23)cc1	19µM*	?	-2%	-8%	2%	nt
Cc1ccc2[nH]c(CCN(C)C)c(CN3CCOCC3)c2c1	-2%	?	-2%	1%	0%	nt
COc1ccccc1CC(=O)Nc1nc(-c2ccc(F)c(F)c2)cs1	15µM*	15%	5%	-14%	12%	nt
COc1cccc(C(=O)Nc2cccc(OCC(=O)O)c2)c1	24µM*	16%	-4%	2%	-3%	14%
N/C(=N\OC(=O)c1ccc2c(c1)OCO2)c1cccnc1	1.2µM*	?	?	?	?	nt
O=C1NC(c2ccncc2)Nc2ccccc21 (configuration not stated)	-1%	5%	0%	1%	-1%	nt
Brc1cccc(C2Nc3cccc4cccc(c34)N2)c1	?	0%	17%	-1%	8%	nt
Cc1cccc(/C(N)=N/OC(=O)c2ccoc2C)c1	3.8µM*	?	1.1µM*	?	1.3µM*	nt
O=S(=O)(c1cccs1)N1CCN(CC(O)COc2cc(Cl)ccc2Cl)CC1 (configuration not stated)	1%	8.2µM*	-3%	-22%	-22%	-94%
CCc1ccc(N2C(=O)CS(=O)(=O)C23C(=O)N(Cc2ccccc2F)c2ccccc23)cc1 (configuration not stated)	3%	nt	nt	nt	nt	nt
COc1ccc(O)c(-c2cc(-c3cccc(Br)c3)n[nH]2)c1	19µM*	?	?	21µM*	?	28%
CCOc1ccc(C(=O)Nc2cccc(C(=O)O)c2C)cc1Cl	3.4µM*	?	?	-10%	?	0.5µM*
COc1ccc(Br)cc1C(=O)NC(=S)Nc1ccc(CN2CCOCC2)cc1	-12%	?	-6%	-12%	-1%	nt
C=CCNc1oc(-c2ccc(OC)cc2)nc1C#N	8.5µM*	?	?	15µM*	2.8µM*	?
CCCNC(=O)c1noc2c1CCc1ccccc1-2	19µM*	?	?	?	?	16µM*
Cc1ccc(-n2ncc(C(=O)N3CCN(c4cccc(C)c4)C(C)C3)c2C2CCN(C(=O)OC(C)(C)C)CC2)cc1 (configuration not stated)	-7%	nt	nt	nt	nt	nt
CCCCNC(=O)c1ccc2c(c1)NC(=O)C(CS(=O)(=O)Cc1ccc(F)cc1Cl)N2 (configuration not stated)	-9%	nt	nt	nt	nt	nt
CCN(CC)c1ccc(NC(=O)c2cc(Cl)ccc2OC)cc1	15µM*	3%	16%	9%	16%	4%
CCc1ccc(/C=C/C(=O)c2c(C)cc(C)[nH]c2=O)cc1	?	21µM*	-5%	-52%	-10%	-76%
COc1ccc(Cl)cc1C(=O)Nc1nc2ccc(S(C)(=O)=O)cc2s1	-5%	?	21%	?	0%	nt
CCOC(=O)c1c(C)oc2nc(C)nc(NCC3CCN(Cc4ccc(F)cc4)CC3)c12	-8%	nt	nt	nt	nt	nt
COc1ccc(-c2cc(C(=O)Nc3ccccc3O)c3ccccc3n2)cc1OC	?	23µM*	-6%	-11%	-2%	-41%
O=C(Nc1cccc(Cl)c1)Nc1sccc1-c1nc2ccccc2s1	13µM*	1%	9%	-5%	3%	nt
CCOC(=O)C1=C(c2ccccc2)c2ccc(OC)cc2N(S(=O)(=O)C(F)(F)F)C1C(=O)OCC (configuration not stated)	nt	15µM*	nt	-3%	nt	nt
COc1ccccc1CC(=O)NNC(=O)CN(C)S(=O)(=O)c1ccc(Cl)cc1	5%	-4%	1%	0%	4%	nt

Screening results deposited in PubChem BioAssay by National Center for Advancing Translational Sciences (NCATS).
